From the supplement of paper PMC7530171
Where a name gives a salt, the structure may show the parent alone. ± gives the standard deviation.

What follows are molecules tested on THP-1 macrophages infected with Mycobacterium tuberculosis H37Rv (assay: intracellular M.tb growth inhibition relative to DMSO (0) and 4 uM bedaquiline (100); higher = stronger inhibition of intracellular bacterial growth). Settings: 10 µM; 4 days.
Method: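 OICR kinase inhibitor library screened in duplicate at 10 uM against THP-1 macrophages (PMA-differentiated) infected with M. tuberculosis H37Rv-pTEC27 (tdTomato RFP), 4 days at 37 C. Rows with complete host cell loss (placeholder inhibition 0, cell loss 100) were removed.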

Row | Compound | intracellular M.tb growth inhibition [%]
1 | CC[C@@H]1/C=C(\C)C[C@H](C)C[C@H](OC)[C@H]2O[C@@](O)(C(=O)C(=O)N3CCCC[C@H]3C(=O)O[C@H](/C(C)=C/[C@@H]3CC[C@H](Cl)[C@H](OC)C3)[C@H](C)[C@@H](O)CC1=O)[C@H](C)C[C@@H]2OC [Pimecrolimus] | 45.4 ± 4.6
2 | C/C(=N\N=C(N)N)c1ccc(NC(=O)c2cc3cccc([N+](=O)[O-])c3[nH]2)cc1 | -73 ± 67
3 | O=C(NC1CCNCC1)c1n[nH]cc1NC(=O)c1c(Cl)cccc1Cl | 29.6 ± 42
4 | Cc1c(NC(=O)OC[C@@H]2COCCN2)cn2ncnc(Nc3ccc4c(cnn4Cc4cccc(F)c4)c3)c12 | 48.3 ± 10
5 | CC(=O)c1c(C)c2cnc(Nc3ccc(N4CCNCC4)cn3)nc2n(C2CCCC2)c1=O | -126 ± 210
6 | Cc1cc2c(F)c(Oc3ncnn4cc(OC[C@@H](C)O)c(C)c34)ccc2[nH]1 [Brivanib] | -66.6 ± 160
7 | Nc1ncnc2c1c(-c1cccc(OCc3ccccc3)c1)cn2C1CC(CN2CCC2)C1 (stereo not given) | -22.8 ± 12
8 | O=C(O)c1cc(N(Cc2ccccc2O)Cc2cc(O)ccc2O)ccc1O [Lavendustin A] | 10.4 ± 41
9 | N#C/C(=C\c1ccc(O)c(O)c1)C(=O)Nc1ccccc1 | -35.4 ± 5.2
10 | N#C/C(=C\c1ccc(O)c(O)c1)C(=O)NCc1ccccc1 | 9.47 ± 28
11 | Cc1cc(Nc2cc(N3CCN(C)CC3)nc(/C=C/c3ccccc3)n2)n[nH]1 | -329 ± 400
12 | O=c1cc(N2CCOCC2)oc2c1ccc1ccccc12 | 19.8 ± 4.3
13 | O=c1c(-c2ccc(O)cc2)coc2cc(O)cc(O)c12 [Genistein] | 10.7 ± 10
14 | Cc1cc(C(=O)N2CCN(c3cccc(Cl)c3)CC2)n(-c2ccccc2)n1 | -17.5 ± 0.18
15 | COc1cc2c(N3CCN(C(=O)Nc4ccc(OC(C)C)cc4)CC3)ncnc2cc1OCCCN1CCCCC1 | 53 ± 8
16 | C=CC(=O)Nc1cccc(Oc2nc(Nc3ccc(N4CCN(C)CC4)cc3OC)ncc2Cl)c1 | -39 ± 120
17 | CC[C@H](CO)Nc1nc(NCc2ccccc2)c2ncn(C(C)C)c2n1 [Roscovitine] | -23.1 ± 47
18 | CCn1c(-c2nonc2N)nc2c(C#CC(C)(C)O)ncc(OC[C@H]3CCCNC3)c21 | -124 ± 170
19 | COc1cc(Nc2c(C#N)cnc3cc(OCCCN4CCN(C)CC4)c(OC)cc23)c(Cl)cc1Cl [Bosutinib] | 109 ± 1.8
20 | NCC(=O)Nc1ccc(-n2nc(C(F)(F)F)cc2-c2ccc3c(ccc4ccccc43)c2)cc1 | 92.3 ± 8.1

Row | Compound | intracellular M.tb growth inhibition [%]
21 | C[S+]([O-])c1ccc(-c2nc(-c3ccc(F)cc3)c(-c3ccncc3)[nH]2)cc1 (stereo not given) | 14.3 ± 12
22 | N#CC(=C(/N)Sc1ccccc1N)/C(C#N)=C(/N)Sc1ccccc1N | 13.3 ± 58
23 | CCn1c(-c2nonc2N)nc2cnc(Oc3cccc(NC(=O)c4ccc(OCCN5CCOCC5)cc4)c3)cc21 | 54.4 ± 77
24 | Fc1ccc(Cl)cc1-c1nc(Nc2ccncc2)c2nccnc2n1 | 36.5 ± 10
25 | O=S(=O)(c1cccc2cnccc12)N1CCCNCC1 [Fasudil HCl] | 6.96 ± 7.6
26 | Nc1cc(N)c(N)cc1N [FAK Inhibitor 14] | 6.73 ± 56
27 | COc1cc2c(cc1OC)-c1[nH]nc(Nc3cccc(F)c3)c1C2 | 62.2 ± 12
28 | Cc1c[nH]c(/C=C2\C(=O)Nc3ccccc32)c1CCC(=O)O | 27.3 ± 23
29 | COc1cc(OC2CCN(C)CC2)ccc1Nc1ncc2c(n1)n(C1CCCC1)c(=O)n2C | -17.7 ± 25
30 | Cn1cncc1[C@@](N)(c1ccc(Cl)cc1)c1ccc2c(c1)c(-c1cccc(Cl)c1)cc(=O)n2C [Tipifarnib] | 3.85 ± 56
31 | CC#CC(=O)Nc1cc2c(Nc3ccc(F)c(Cl)c3)ncnc2cn1 | -68.3 ± 97
32 | CC1(C)CNc2cc(NC(=O)c3cccnc3NCc3ccncc3)ccc21 [Motesanib diphosphate salt] | 44.9 ± 27
33 | CC(NC(=O)C(C#N)=Cc1ccc(O)c(O)c1)c1ccccc1 (stereo not given) [Tyrphostin B44] | -7.66 ± 34
34 | O=C1c2ccc(O)c(O)c2C(=O)c2c(O)ccc(O)c21 [Quinalizarin] | -115 ± 210
35 | Oc1cccc(-c2nc(N3CCOCC3)c3sccc3n2)c1 [PI3-Kinase a Inhibitor 2] | -170 ± 240
36 | NC(=O)c1sc2c([N+](=O)[O-])cc(C(F)(F)F)cc2[n+]1[O-] [Cyclapolin 9] | -65.9 ± 140
37 | C/C(=N\N=C(N)N)c1ccc(NC(=O)Nc2ccc(/C(C)=N/N=C(N)N)cc2)cc1 | 63.3 ± 10
38 | CN(C)CCOc1cc(-c2cn[nH]c2)ccc1NC(=O)C1COc2ccccc2O1 (stereo not given) | -97.9 ± 79
39 | CCCOc1ccc(/C=C2/SC(=O)NC2=O)cc1 [PIM1/2 Kinase Inhibitor VI] | 24.9 ± 13
40 | COc1cc2ncnc(Nc3ccc(Oc4ccccc4)cc3)c2cc1OC | 41.9 ± 47
